Only some compounds are listed: those with a hit (about 9.2% of all), similar ones and a draw of the others.
SMN2 splice up – increases expression of the SMN2 splice variant. HEK293 SMN2-luciferase splicing reporter, luminescence, 30-36 h. Potency, µM (highest dose often 46.1 µM), for inactives: at the top dose activity change, positive = activation, hits mostly activators. actives 2.8% (n = 210,000). AID 1458; also: % of control where 0% means no effect; nearly all actives have a fitted effect of over 55% in size
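qHTS luciferase splicing reporter: luminescence rises when SMN2 exon 7 is included in transfected HEK293 cells. Compound exposure lasted 30-36 h at 37C, with 4.5 mM final sodium butyrate as control, followed by a ONE-Glo read.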
ELG1 DNA repair – blocks ELG1-dependent DNA repair in HEK293T cells. HEK293T ELG1-luciferase reporter, luminescence, 16 h; DNA damage induced by 5-fluorouridine. Potency, µM (titrated, usually from 46.1 µM), for inactives: top-dose activity change, negative = inhibition, hits mostly inhibitors. actives 2.3% (n = 330,000). AID 504467; also: % is scaled to controls: 0 for no effect and ±100 for the full control effect; nearly all actives have a fitted effect of over 55% in size
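Luminescence from the luciferase reporter, measured 30 min after ONE-Glo reagent at room temperature, was the read-out. Beforehand, 2,000 cells per well were exposed for 16 hr at 37 °C to 5-fluorouridine together with compound or vehicle.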
FLuc modulator – counter-screen for miR-21 project: firefly luciferase inhibitors or activators; P08659; purified FLuc, Km substrates, luminescence inhibition; Potency, µM (top dose mostly 57.5 µM), inactives show at the highest dose activity change, negative = inhibition, most hits filed as inhibitors; actives 6.9% (n = 360,000); AID 588342;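 also: plate controls were vehicle for no effect and reference inhibitor for full effect; nearly all actives have a fitted effect of over 55% in size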
Target sequence (P08659 whole entry, looked up): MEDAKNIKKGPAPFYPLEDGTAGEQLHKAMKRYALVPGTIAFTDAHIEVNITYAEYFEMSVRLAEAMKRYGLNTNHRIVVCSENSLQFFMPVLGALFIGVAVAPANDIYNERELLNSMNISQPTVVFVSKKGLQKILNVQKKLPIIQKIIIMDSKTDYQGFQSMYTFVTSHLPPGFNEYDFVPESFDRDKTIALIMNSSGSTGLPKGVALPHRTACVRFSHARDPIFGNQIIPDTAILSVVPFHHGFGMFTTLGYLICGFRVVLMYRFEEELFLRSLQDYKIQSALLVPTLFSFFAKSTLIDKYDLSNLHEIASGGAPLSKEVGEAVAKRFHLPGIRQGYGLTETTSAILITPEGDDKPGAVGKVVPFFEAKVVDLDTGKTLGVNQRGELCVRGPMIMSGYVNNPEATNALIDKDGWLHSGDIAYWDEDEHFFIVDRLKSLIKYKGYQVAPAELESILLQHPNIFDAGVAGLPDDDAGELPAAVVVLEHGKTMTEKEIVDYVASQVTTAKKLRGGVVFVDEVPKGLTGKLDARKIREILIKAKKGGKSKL
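Biochemical qHTS of compounds, final roughly 60 µM downward over six points, against 10 nM purified firefly luciferase using Km concentrations of substrates (10 uM D-luciferin, 10 uM ATP) in Tris acetate pH 7.5 buffer; luminescence output.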
Rab9 prom act – activators of Rab9 promoter; AID 485297; actives 2.8% (n = 320,000); Potency, µM (doses to about 9.22 µM), for inactives: at the highest dose activation, negative = inhibition, usual class: activators; Huh7 Rab9 promoter-luciferase reporter, luminescence, 24 h; also: % of control where 0% means no effect; nearly all actives have a fitted effect of over 60% in size
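Cell-based reporter: Huh7 stable for Rab9 promoter-driven luciferase, plated in reduced-serum medium with 10% FBS at 1500 cells/well, compound-treated 24 h at 37 °C, luminescence read after 10 min reagent.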
ELG1 genotoxic – genotoxicity induction in ELG1-luciferase HEK293T cells. HEK293T ELG1-luciferase reporter, luminescence, 16 h. actives 1.3% (n = 330,000). Potency, µM (titrated, usually from 46 µM), without a hit: top-dose activity change, positive = activation, hits mostly activators; also: % of control where 0% means no effect; nearly all actives have a fitted effect of over 60% in size
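DMSO vehicle served as control against compound-treated ELG1-luciferase HEK293T cells; exposure lasted 16 hr at 37 °C and 5% CO2, followed by ONE-Glo luminescence detection after 30 min.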
NPC1 promoter act – NPC1 promoter activation; Huh7 NPC1 promoter luciferase reporter, 24 h; Potency, µM (titrated, usually from 9.22 µM), for the others: top-dose activation, hits mostly activators; actives 2.4% (n = 320,000); AID 485313; also: % of control where 0% means no effect; nearly all actives have a fitted effect of over 60% in size
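Stable NPC1-promoter luciferase Huh7 line; cpd (DMSO) 24 h, 37 °C, 5% CO2; Amplite luciferase reagent 10 min RT; luminescence readout. qHTS format.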
The depositor's hits bear a star; ? = inconclusive; · = no result shown; [ ] = another dose, or the depositor's remark. Calls follow the shape of the dose curve; as a rule, active = well fitted curve in the direction sought with a large enough effect; inconclusive = small, poorly fitted or top-dose-only effect, or another doubt; inactive = no such curve, though single readings can be large; an effect the other way counts as inactive or inconclusive. Potency is read from the fitted curve at half-maximal effect.

SMILES	SMN2 splice up	ELG1 DNA repair	FLuc modulator	Rab9 prom act	ELG1 genotoxic	NPC1 promoter act
CC1CN(S(=O)(=O)c2cccc(C(=O)NCCC3=CCCCC3)c2)CC(C)O1 (stereo not given)	·	-8%	0%	0%	?	-3%
CCCSc1ccc2nc(-c3ccccc3)cn2c1	·	?	0.085µM*	0.45µM*	?	0.71µM*
O=C(c1ccc2c(c1)OCCCO2)c1cccs1	13µM*	?	6.7µM*	2.2µM*	?	1.1µM*
COc1cccc(C(=O)NC(=S)Nc2ccccc2N2CCCC2)c1	-7%	-14%	-7%	2%	-3%	10%
COc1ccc(Cc2nc3ccc(C(=O)N4CCCC4)cc3o2)cc1	·	?	13µM*	2.2µM*	?	3.2µM*
Cc1ccc2nc(COc3cccc(NC(=O)COc4ccccc4F)c3)cc(=O)n2c1	·	·	2%	·	·	·
O=C(NCc1ccc(F)cc1)c1noc2c1CCCCC2	-5%	?	-12%	4%	0%	1%
Cc1cnn(-c2nc(-c3ccccc3)cc(-c3ccccc3)n2)c1	·	21µM*	1%	-9%	-10%	-10%
Nc1nc(Nc2ccc(Cl)cc2Cl)nc(C(F)(F)F)n1	?	?	?	?	18µM*	?
NC(=O)NOCc1ccc(Cl)cc1Cl	20%	17%	-4%	-10%	6%	2%
Cc1cc(OC(C)C(=O)NNC(=O)Nc2ccc(F)cc2F)cc(C)c1Cl (stereo not given)	·	0%	1%	-1%	0%	1%
COc1ccc(-c2csc(Nc3ncccc3C)n2)cc1	2.2µM*	?	5.4µM*	1.6µM*	?	1.8µM*
CC(=O)N1CCc2cc(S(=O)(=O)CCC(=O)NCCc3ccc(Cl)cc3)ccc21	·	1%	6%	-4%	-2%	-1%
O=C(Nc1nccs1)c1ccc(Br)s1	·	?	15µM*	4µM*	?	?
O=C(NC1(Cc2ccccc2)CCN(CCc2cccs2)C1=O)c1ccccc1 (stereo not given)	·	?	-3%	-4%	-4%	0%
C(=N\NC1=Nc2cccc3cccc1c23)/c1ccccc1	4µM*	?	1.7µM*	4.5µM*	?	4µM*
Nc1nc(-c2cc(Cl)cc(Cl)c2OC(F)F)cs1	3%	9%	-17%	-5%	4%	-2%
O=C(Nc1ccc2c(c1)OCO2)O[C@@H]1C[C@H]2CCC(=O)N3CC[C@@H](C1)[C@@H]23	·	?	-2%	8%	-4%	3%
CCOC(=O)c1sc(NC(=O)Nc2ccc(Cl)cc2)nc1C	?	?	2.7µM*	?	2%	4µM*
COc1cc(/C=N/n2cnn(Cc3ccccc3Cl)c2=S)cc(OC)c1OC	-10%	23µM*	-3%	-7%	-8%	-5%
Cc1cccc(NC(=O)CC2CCC2)c1	4%	27%	-11%	4%	5%	9%
COc1cccc(-c2nc(-c3ccccn3)no2)c1OC	13µM*	?	13µM*	2.5µM*	9.2µM*	3.5µM*
Cc1cccc(N2CC(C(=O)NCCC3=CCCCC3)CC2=O)c1C (stereo not given)	·	-1%	?	-17%	2%	5%
O=C(c1cc(-c2cccs2)on1)N1CCN(c2ccccc2)CC1	3%	7%	17µM*	2%	0%	-2%
Cc1ccc(C(=O)Nc2nc(-c3nnn(-c4cccc(Cl)c4C)c3C)ns2)cc1C	·	·	-8%	·	·	·
SMILES	SMN2 splice up	ELG1 DNA repair	FLuc modulator	Rab9 prom act	ELG1 genotoxic	NPC1 promoter act
CC1(C)Cc2nc3sc4c(SCC(=O)O)ncnc4c3cc2CO1	·	?	0.38µM*	?	5%	?
COc1cccc2cc(NC(=O)C3CCCCC3)c(=O)oc12	?	?	?	1.8µM*	?	3.2µM*
Cc1cccc(C(=O)Oc2ccc(/C=N/NC(=O)c3ccccc3O)cc2)c1	5%[1.84 µM]	?	13µM*	27%	16%	17%
CCN1/C(=C\C(C)=O)Sc2ccc(OC)cc21	-37%	23µM*	6%	2%	-5%	-4%
CCn1c(/C=N/n2cnnc2)nc2ccccc21	-22%	0%	0%	9%	0%	0%
Cn1c(SCc2ccccc2Cl)nc2c([nH]c3ccccc32)c1=O	·	·	1%	·	·	·
O=c1c2ccccc2ncn1-c1ccc2c(c1)OCCO2	2%	?	?	2.8µM*	?	?
Cc1cc(C)c(NC(=O)CCN2C(=O)c3ccccc3Sc3ncccc32)c(C)c1	·	·	-2%	·	·	·
O=c1cc(-c2ccccc2Cl)oc2ccc([N+](=O)[O-])c(O)c12	-27%	-3%	-10%	-1%	0%	0%
O=C(c1ccccc1)c1ccc2c(c1)OCCOCCOCCO2	·	14%	-14%	6%	-4%	0%
COCCn1c(C)cc(C(=O)CSc2ccc3ccccc3n2)c1C	11µM*	?	12µM*	?	4%	?
CC1CCCCN1c1nc(-c2ccncc2)nc2ccccc12 (stereo not given)	15%	-35%	0%	-5%	-7%	-4%
CCOC(=O)c1cnn(-c2ncnc3sc(CC)cc23)c1N	13%	?	13µM*	3%	4%	-3%
Cc1nn(C)cc1/C=N/NC(=O)c1ccco1	·	?	17µM*	?	13%	25%
COc1cc2c(cc1OC)C1(Nc3c-2c(Cc2ccccc2)nn3-c2ccccc2)C(=O)Nc2ccccc21 (stereo not given)	4%	13µM*	1%	1%	-8%	1%
CCCn1nc(NC(=O)c2cccs2)c2cc3cc(C)ccc3nc21	·	?	6.7µM*	-1%	-3%	6%
CCOc1ccccc1CNC(=O)c1ccc2c(c1)N(Cc1ccc(C)cc1)CCS2	-15%	·	-9%	·	·	·
CCOC(=O)C1(CCCc2ccccc2)CCN(C(=O)CCN2CCCCC2=O)CC1	·	-17%	-3%	-3%	-8%	-6%
Cc1nn(-c2ccccc2)c2sc(C(=O)O)cc12	?	?	?	3%	0%	1%
COc1ccc(/C=C2\Sc3ccc(C(=O)NCc4cccnc4)cc3N(C)C2=O)cc1OC	-20%	18µM*	-15%	-16%	-16%	-5%
COc1ccc(NC2=Nc3cccc4cccc2c34)cc1OC	-9%	-1%	?	-2%	-3%	6%
CCNS(=O)(=O)c1ccc2nc(NC(=O)c3cccnc3)sc2c1	10%	7%	21µM*	?	8%	24%

Assay outcomes from PubChem.
